Giardia kill – kills Giardia lamblia. Giardia lamblia trophozoite viability. 340,000 compounds, 0.15% hits. activity change, % at 7.66 µM, hits read low; in the data active = activity change below about -80%; inconclusive = between about -30% and that limit;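 also: parasites exposed to compound for two days anaerobically before the ATP read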
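Viability, read as ATP luminescence: trophozoites at 100 cells/well, compound added, 48 hrs anaerobic at 37 deg C, then 15-30 min room-temperature development before reading.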
ELG1 repair inh – ELG1-dependent DNA repair inhibition; HEK293T ELG1-luciferase reporter, luminescence, 16 h; DNA damage induced by 5-fluorouridine; Potency, µM (top dose mostly 46.1 µM), inactives show at the top dose activity change, negative = inhibition, hits mostly inhibitors; 330,000 compounds, 2.3% hits; AID 504467; also: potency is read from the fitted curve at half-maximal effect; nearly all actives have a fitted effect of over 55% in size
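5-Fluorouridine DNA damage + compound/DMSO, 2,000 cells/well, 16 h, 37 °C/5% CO2. ONE-Glo, 30 min RT, luminescence. Readout = decrease in reporter signal.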
TDP1 cell noCPT – qHTS for Inhibitors of human tyrosyl-DNA phosphodiesterase 1 (TDP1): qHTS in cells in absence of CPT | DT40 Tdp1-/- hTDP1 cells, no CPT, ATP luminescence, 48 h | Potency, µM (doses to about 46.2 µM), for the others: at the top dose activity change, negative = growth inhibition, hits mostly inhibitors | 420,000 compounds, 15% hits | AID 686978, 2013; also: potency is read from the fitted curve at half-maximal effect; nearly all actives have a fitted effect of over 55% in size
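Luminescent ATP content (CellTiter-Glo) served as the growth readout. Knockout chicken DT40 cells expressing human TDP1 were exposed to compounds without camptothecin for a minimum 48 hr at 37 °C.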
TDP1 inh – TDP1 (human) enzyme inhibition. Q9NUW8. recombinant TDP1, AlphaScreen DNA substrate cleavage. Potency, µM (highest dose often 130 µM), without a hit: top-dose activity change, negative = inhibition, hits mostly inhibitors. 350,000 compounds, 0.28% hits. AID 485290; also: potency is read from the fitted curve at half-maximal effect; nearly all actives have a fitted effect of over 40% in size
Target sequence (Q9NUW8 whole entry, looked up): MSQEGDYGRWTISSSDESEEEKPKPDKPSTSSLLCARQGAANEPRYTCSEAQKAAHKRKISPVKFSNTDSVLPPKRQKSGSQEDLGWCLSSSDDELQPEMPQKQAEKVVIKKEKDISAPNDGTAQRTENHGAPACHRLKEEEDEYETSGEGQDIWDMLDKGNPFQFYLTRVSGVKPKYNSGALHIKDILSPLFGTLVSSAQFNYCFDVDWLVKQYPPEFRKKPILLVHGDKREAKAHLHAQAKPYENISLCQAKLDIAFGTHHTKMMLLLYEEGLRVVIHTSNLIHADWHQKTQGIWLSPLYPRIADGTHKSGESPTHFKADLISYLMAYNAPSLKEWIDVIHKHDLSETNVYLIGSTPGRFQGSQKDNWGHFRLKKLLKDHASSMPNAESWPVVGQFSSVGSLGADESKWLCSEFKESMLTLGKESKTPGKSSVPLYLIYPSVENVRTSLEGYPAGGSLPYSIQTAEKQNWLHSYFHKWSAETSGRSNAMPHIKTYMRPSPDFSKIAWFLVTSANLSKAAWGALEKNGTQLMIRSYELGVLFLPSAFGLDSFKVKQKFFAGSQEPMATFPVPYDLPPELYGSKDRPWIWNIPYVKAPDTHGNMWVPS
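Steps: enzyme plus compound, 15 min RT; add biotin/phosphotyrosine-FITC oligonucleotide (15 nM final), react 5 min; add donor/acceptor beads (10 ug/ml final), 10 min; read AlphaScreen. Tdp1 at 1 nM final.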
IL1B secr inh – inhibitors of inflammasome signaling (IL-1 beta secretion); 360,000 compounds, 4.7% hits; activity change, % at 57.5 µM; THP-1 LPS/ATP IL-1B secretion, AlphaLISA, 16 h; stronger effect = lower value; AID 743279; in the data active = activity change below about -50%; inconclusive = mostly about -30% to -49%
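Secreted IL-1B measured by AlphaLISA bead assay after 16 h compound exposure of THP-1 cells; compounds (final up to 57.5 uM) added 1 h before LPS (250 ng/mL) and ATP (1.25 mM) stimulation; lower signal means less secretion.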
DT40 TDP1 CPT – growth inhibition of DT40 Tdp1-/-;hTDP1 cells with camptothecin (screen for TDP1 inhibitors); chicken DT40 Tdp1-/-;hTDP1 cells + 20 nM CPT, ATP luminescence, 48 h; Potency, µM (top dose mostly 46.2 µM), for inactives: at the highest dose activity change, negative = growth inhibition, hits mostly inhibitors; 420,000 compounds, 12% hits; also: potency is read from the fitted curve at half-maximal effect; nearly all actives have a fitted effect of over 55% in size
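Chicken DT40 Tdp1-/- cells stably complemented with human TDP1 were seeded at 400 cells/well in medium containing 20 nM camptothecin, exposed to pin-transferred compounds, and grown at 37 °C for at least 48 hr. Viability was read as ATP luminescence.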
Starred values were filed as active, the others as inactive; ? = inconclusive; nt = no result shown; [ ] = remark or other dose. This is a sample that favours compounds with a hit; in the whole collection about 19% have one here. Unless noted, calls follow the shape of the dose curve; as a rule, active = well fitted curve in the direction sought with a large enough effect; inconclusive = small, poorly fitted or top-dose-only effect, or another doubt; inactive = no such curve, though single readings can be large; an effect the other way counts as inactive or inconclusive. % is scaled to controls: 0 for no effect and ±100 for the full control effect.

SMILES	Giardia kill	ELG1 repair inh	TDP1 cell noCPT	TDP1 inh	IL1B secr inh	DT40 TDP1 CPT
Cc1ccc(/C=c2\sc3nc(-c4ccco4)nn3c2=O)o1	3	3%	23µM*	-4%	18	-73%
CCOC(=O)c1ccc(P(=O)(c2ccccc2)c2ccccc2)cc1	16	?	23µM*	nt	-8	?
O=C(Nc1nc(-c2cccs2)cs1)C1=COCCO1	8	?	23µM*	-8%	-7	?
Cc1ccc(CN2C(=O)CCC2C(=O)NCCN2CCN(c3cccc(Cl)c3)CC2)cc1 (centres undefined)	-7	-22%	15µM*	5%	?	?
COc1ccc(OC)c2sc(N(Cc3cccnc3)C(=O)c3ccco3)nc12	nt	nt	21µM*	3%	nt	?
O=C(CSc1nncc2ccccc12)Nc1ccc(C(=O)O)cc1	-1	?	30%	-19%	19	-10%
COc1ccc2nc(C)cc(Nc3ccc(C(=O)O)cc3)c2c1	25	16%	-1%	nt	1	10%
COc1ccc(C2c3[nH]c4ccc(OC)cc4c3CCN2C(=O)Nc2ccccc2)cc1 (centres undefined)	nt	nt	?	8%	nt	23µM*
CCCC1=Nc2cc(C(=O)NCCCN3CCOCC3)ccc2Sc2ccccc21	25	0%	-21%	5%	-22	-29%
CCn1c(/C=C/c2ccccc2Cl)nc2ccccc2c1=O	-17	?	16µM*	nt	?	?
CCCOc1ccc(N2C(=O)CC(N(CCOC34CC5CC(CC(C5)C3)C4)C(C)=O)C2=O)cc1 (centres undefined)	-3	?	-29%	4%	-4	-19%
CCOC(=O)N1CCC2(CC1)C(C#N)=C(N)Oc1c2sc2nc(C)cc(C)c12	-15	?	16µM*	-2%	-14	?
O=C1CN(S(=O)(=O)c2ccccc2)CCN1	2	2%	-6%	0%	-7	12%
CCC(C(=O)NCCc1cc(OC)ccc1OC)n1nc(C)c2c(C)n(-c3ccccc3)nc2c1=O (centres undefined)	nt	nt	?	3%	nt	18µM*
CCNC(=O)/C(=C\C=C\c1ccccc1)NC(=O)c1ccc(Br)o1	-20	-12%	-6%	1%	8	-19%
c1ccc(OC2CCCCC2N2CCOCC2)cc1 (centres undefined)	nt	nt	-1%	nt	-6	0%
O=S(=O)(Nc1ccc2c(c1)OCO2)c1ccc(Cl)cc1F	?	8%	8%	0%[56.1 µM]	-16	-5%
COc1ccccc1C1SCCN1S(=O)(=O)c1ccccc1 (centres undefined)	nt	nt	?	nt	11	?
Cc1cc(C)nc(Nc2nc(=O)c3ccccc3s2)n1	?	?	21µM*	4%	-16	?
COc1cc(C)ccc1OCc1cc(C(=O)N(Cc2c(C)nn(C)c2C)C2CC2)no1	13	?	16µM*	2%	-2	?
c1ccc(Cn2nnnc2C(c2cccnc2)N2CCN(c3ccccc3)CC2)cc1 (centres undefined)	-15	?	23µM*	3%	-2	21µM*
CCCc1[nH]n(-c2ccc(F)cc2)c(=O)c1C=Nc1cccc(F)c1	3	-20%	6.5µM*	0%	26	6.5µM*
CN(c1cccc(NC(=O)c2ccc(Cl)c(S(=O)(=O)N3CCOCC3)c2)c1)S(C)(=O)=O	-1	23µM*	12µM*	1%	-8	?
COc1cccc(NC(=O)C(CCSC)NC(=O)C2CCC(C)CC2)c1 (centres undefined)	nt	nt	-14%	6%	nt	1%
COc1cc(C(=O)Nc2ccc(NC(=O)c3cccc(Cl)c3)nc2)cc(OC)c1OC	-11	?	8.2µM*	3%	-4	26µM*
SMILES	Giardia kill	ELG1 repair inh	TDP1 cell noCPT	TDP1 inh	IL1B secr inh	DT40 TDP1 CPT
Oc1ccccc1NCC(O)Cn1ccc2ccccc21 (centres undefined)	-15	?	21µM*	2%	?	16µM*
O=C(O)CCCCCN1C(=O)/C(=C\c2cn(-c3ccccc3)nc2-c2cccs2)SC1=S	-8	0%	-18%	nt	0	?
CCn1c(/C=C/c2c[nH]c3ccccc23)nc2ccccc2c1=O	-11	?	3.3µM*	3%	35	?
CCNC(=S)NNC(=O)c1c(Cl)c(C)nn1C	-4	11%	-21%	7%	1	4%
CSCCC(NC(=O)C1CCC(C)CC1)C(=O)NCCN1CCC(C)CC1 (centres undefined)	-3	2%	-18%	4%	-25	-2%
COc1cc(SC)ccc1C(=O)NCc1ccccc1	-6	15%	-26%	2%	-24	-18%
Cc1cccc(Nc2nnc(SCC3CCCCO3)s2)c1 (centres undefined)	0	?	?	5%	-5	23µM*
COc1cc(Cl)cc(/C=C/c2ccc3cccc(O)c3n2)c1OC	-6	3%	23µM*	nt	34	?
O=C(NCc1ccco1)c1sc(=S)n2c1[nH]c(=O)c1ccccc12	-5	-4%	?	1%	-59*	-21%
CCOC1=C2[C@@H](CN(S(=O)(=O)c3ccc(C)cc3)[C@H]2c2cccc3ccccc23)[C@H]2C(=O)N(CC)C(=O)[C@H]2C1	nt	nt	?	nt	5	?
Cc1ccc(C)c(NC(=O)C(c2ccccc2)N2CCOCC2)c1 (centres undefined)	20	-1%	-4%	0%	-14	4%
CC(C)OCC(O)CN1CCC(Cc2ccccc2)CC1 (centres undefined)	4	13%	-5%	1%	5	6%
Cc1c(C(=O)N(C)Cc2ccc(F)cc2)sc(=O)n1Cc1ccccc1C#N	nt	nt	16µM*	nt	1	23µM*
O=C(CSc1ncnc2ccccc12)c1ccco1	-11	?	21µM*	-2%	-10	?
Cc1cc(CN2CCCC(C(=O)Nc3cccc(-n4cccn4)c3)C2)cc(C)c1O (centres undefined)	-5	?	?	2%	0	16µM*
COCCCn1c(SCC(=O)Nc2ccc3c(c2)OCCO3)nnc1-c1ccoc1C	9	12%	-1%	3%	-6	-5%
CCN(Cc1ccccc1)c1ccc(/C=C/c2ccnc3ccccc23)cc1	nt	nt	11µM*	nt	nt	?
Cc1ccc2c(c1)c(=O)c1ccccc1n2CCCC(=O)Nc1ccc(C)c(F)c1	nt	nt	?	-13%[12.3 µM]	nt	?
Cc1cc(-c2cc(F)cc3c2OC(CNC(=O)CCn2cncn2)C3)ccc1F (centres undefined)	nt	nt	-2%	nt	nt	14%[9.04 µM]
